Screening data (PubChem)
Rows were chosen to be rich in hits. Some 2.4% of all compounds tested hit in one or more screens of this group.
POLB inh: DNA polymerase beta (human) inhibition; Potency, µM (doses to about 114 µM), inactives show at the top dose activity change, negative = inhibition, hits mostly inhibitors; 340,000 tested, 1.3% active; Pol beta primer extension/strand displacement, fluorescence kinetic; also: potency is read from the fitted curve at half-maximal effect; % is scaled to controls: 0 for no effect and ±100 for the full control effect
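Human Pol beta at 10 nM; strand-displacement substrate 50 nM final. Compound exposure 15 min at room temperature before start, reaction 10 min at room temperature.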
Pol eta inh-1: DNA polymerase eta (human) inhibition. recombinant Pol eta, fluorescent DNA replication assay. Potency, µM (series often up to 114 µM), for inactives: at the top dose activity change, negative = inhibition, most hits filed as inhibitors. 390,000 tested, 1.2% active; also: potency is read from the fitted curve at half-maximal effect; % is scaled to controls: 0 for no effect and ±100 for the full control effect
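Pol eta at 10 nM preincubated with compounds 15 min at room temperature; reaction started with fluorescent substrate (50 nM final) and read kinetically at 0 and 10 min.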
FEN1 inh: human FEN1 inhibition | P39748 | Recombinant FEN1 flap cleavage, fluorescence, 15 min | Potency, µM (top dose mostly 114 µM), inactives show top-dose activity change, negative = inhibition, usual class: inhibitors | 390,000 tested, 0.35% active | AID 588795; also: potency is read from the fitted curve at half-maximal effect; % is scaled to controls: 0 for no effect and ±100 for the full control effect; nearly all actives have a fitted effect of over 65% in size
Target sequence (P39748 whole entry, looked up): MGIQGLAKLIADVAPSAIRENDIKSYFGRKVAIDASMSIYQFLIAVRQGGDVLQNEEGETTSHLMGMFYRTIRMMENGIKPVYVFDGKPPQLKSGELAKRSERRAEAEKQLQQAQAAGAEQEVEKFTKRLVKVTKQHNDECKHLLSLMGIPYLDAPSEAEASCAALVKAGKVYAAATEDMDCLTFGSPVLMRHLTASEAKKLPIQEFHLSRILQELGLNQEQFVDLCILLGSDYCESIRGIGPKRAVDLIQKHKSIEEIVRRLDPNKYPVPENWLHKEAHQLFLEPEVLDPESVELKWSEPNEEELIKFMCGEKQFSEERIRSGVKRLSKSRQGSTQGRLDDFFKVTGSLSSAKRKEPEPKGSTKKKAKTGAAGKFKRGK
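In this screen, 50 nM flap DNA substrate was added to 10 nM FEN1 pretreated with compound for 15 min at room temperature; cleavage was followed with reads at 0 and 15 min, and Hill fitting gave concentration–response parameters.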
WRN inhibitor: WRN helicase (human) inhibition. WRN helicase unwinding, fluorescent forked duplex, kinetic. Potency, µM (series often up to 114 µM), without a hit: at the top dose activity change, negative = inhibition, most hits filed as inhibitors. 360,000 tested, 0.46% active. AID 651768; also: potency is read from the fitted curve at half-maximal effect; % is scaled to controls: 0 for no effect and ±100 for the full control effect; nearly all actives have a fitted effect of over 55% in size
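WRN at 20 nM final preincubated with compound 15 min at room temperature; reaction started with 100 nM fluorophore/quencher forked duplex oligonucleotide and 2 mM ATP final. Unwinding followed kinetically by red fluorescence (ex 525, em 598 nm).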
Pol iota inh: blocks human DNA polymerase iota activity; Q9UNA4; Pol iota fluorescent replication assay, 10 min; 390,000 tested, 1% active; Potency, µM (titrated, usually from 115 µM), inactives show at the highest dose activity, negative = inhibition, actives largely listed as inhibitors; also: potency is read from the fitted curve at half-maximal effect
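Pol iota at 10 nM preincubated 15 min with compounds at room temperature; reaction started with fluorescent substrate, 50 nM final. Fluorescence read kinetically at 0 and 10 min; buffer-only wells as negative control.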
Pol kappa inh-1: blocks human DNA polymerase kappa activity. Q9UBT6. purified Pol kappa, fluorescent DNA synthesis assay, 10 min. Potency, µM (series often up to 107 µM), for inactives: at the top dose activity, negative = inhibition, usual class: inhibitors. 400,000 tested, 0.53% active. AID 588579; also: potency is read from the fitted curve at half-maximal effect; % is scaled to controls: 0 for no effect and ±100 for the full control effect
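Kinetic fluorescence screen: compound preincubated 15 min RT with 10 nM enzyme; 50 nM substrate (final) initiates; reads at 0/10 min.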
GALK confirm: galactokinase (human) inhibition, confirmation | shares compounds with Pol eta inh-1 | purified GALK, Kinase-Glo ATP depletion luminescence | Potency, µM (top dose mostly 115 µM), for the others: at the top dose activity, negative = inhibition, most hits filed as inhibitors | 150 tested, 70% active
Target sequence (P51570 whole entry, looked up): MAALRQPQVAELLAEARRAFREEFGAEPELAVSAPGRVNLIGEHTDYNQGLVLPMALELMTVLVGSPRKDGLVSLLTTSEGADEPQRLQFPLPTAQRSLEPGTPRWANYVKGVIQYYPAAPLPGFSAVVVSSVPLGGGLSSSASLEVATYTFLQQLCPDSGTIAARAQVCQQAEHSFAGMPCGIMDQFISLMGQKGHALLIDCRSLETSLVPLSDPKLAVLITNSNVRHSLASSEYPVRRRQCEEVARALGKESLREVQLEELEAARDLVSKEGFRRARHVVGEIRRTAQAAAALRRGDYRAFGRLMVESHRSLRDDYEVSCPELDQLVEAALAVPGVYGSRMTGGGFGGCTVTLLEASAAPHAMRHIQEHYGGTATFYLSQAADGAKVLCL
GALK redox cs: counter-screen for GALK inhibitors: redox cycling H2O2 generation; shares compounds with Pol eta inh-1; Phenol red-HRP H2O2 redox cycling, absorbance 600 nm; Potency, µM (highest dose often 115 µM), for the others: at the top dose activity change, negative = H2O2 signal, actives largely listed as inhibitors; 150 tested, 40% active
HEK293 tox: HEK-293 cytotoxicity, GALK inhibitor secondary. shares compounds with Pol eta inh-1. HEK-293 viability, ATP luminescence (CellTiter-Glo), 24/48 h. Potency, µM (series often up to 46.1 µM), for inactives: at the highest dose activity change, negative = cytotoxicity, hits mostly inhibitors. 170 tested, 10% active. AID 2547; also: potency is read from the fitted curve at half-maximal effect; % is scaled to controls: 0 for no effect and ±100 for the full control effect
Pol kappa inh-2: Pol kappa (human) inhibition, cherry-pick confirmation; Potency, µM, most hits filed as inhibitors; purified Pol-kappa, fluorescent strand-displacement substrate; shares compounds with Pol eta inh-1; AID 720501; 920 tested, 76% active; also: potency is read from the fitted curve at half-maximal effect
Pol eta inh-2: confirmation of human DNA polymerase eta inhibitors; shares compounds with Pol eta inh-1; Pol eta primer extension, TAMRA/BHQ fluorescence, 10 min; Potency, µM, most hits filed as inhibitors; 2,600 tested, 64% active; AID 720502; also: potency is read from the fitted curve at half-maximal effect
* = called active by the depositor; ? = inconclusive; · = no result shown; [ ] = remark or other dose. Calls follow the shape of the dose curve; as a rule, active = well fitted curve in the direction sought with a large enough effect; inconclusive = small, poorly fitted or top-dose-only effect, or another doubt; inactive = no such curve, though single readings can be large; an effect the other way counts as inactive or inconclusive.

SMILES | POLB inh | Pol eta inh-1 | FEN1 inh | WRN inhibitor | Pol iota inh | Pol kappa inh-1 | Pol eta inh-2 | others
O=C(CCS(=O)(=O)c1ccc(Br)cc1)Nc1cc(F)ccc1F | 18µM* | ? | -2% | -21%[57.1 µM] | -6% | ? | · | Pol kappa inh-2=42*
NC(=O)[C@H]1O[C@@H](O)[C@H](O)[C@@H](O)[C@@H]1O | · | · | · | · | · | -1%[19.4 µM] | ·
COC(=O)c1ccccc1NC(=O)COC(=O)/C=C/c1ccco1 | ? | -3% | 2% | -4% | 29% | 3% | ·
COc1ccc(CN(Cc2ccccc2)C(=O)c2ccno2)cc1COc1ccc(NC(C)=O)cc1 | · | · | -9% | · | 40µM* | 79µM* | ?
Cc1cc(C)n(-c2nc3ccccc3s2)n1 | -1% | -4% | 7% | -2% | 1% | -5%[60.1 µM] | ·
COCCCn1c(Cc2csc(Nc3cccc(Cl)c3)n2)nnc1SCC(=O)OC | 25µM* | 20µM* | -14% | -7%[11.6 µM] | 22µM* | 40µM* | 38* | Pol kappa inh-2=17*
Cc1cccc(N2CCN(C(=O)c3cccc(-n4c(C)nc5cccnc54)c3)CC2)c1C | 6% | -10% | 13% | · | 0% | -6% | ·
Cc1ccc(C)c(N2CCN(C(=O)c3ccc4nc(-c5ccco5)c(-c5ccco5)nc4c3)CC2)c1 | -18% | -15% | -18% | -31% | ? | -12% | ·
O=C1/C(=C\c2ccco2)SC(=S)N1C1CCS(=O)(=O)C1 (stereo not drawn) | 40µM* | ? | -27% | -28% | 20µM* | ? | ?
COc1cc(OC)c(NC2(c3ccccc3)C(=O)c3ccccc3C2=O)cc1Cl | 2% | -15% | 10% | · | -7% | -5% | ·
COc1ccc(C(=O)O)c(O)c1OC | · | · | · | · | · | -20%[60.1 µM] | ·
COc1ccc(NC(=O)CN2C(=O)NC3(CCCC3)C2=O)cc1OC | 59% | -7% | -6% | 2%[11.6 µM] | ? | -17% | ?
O=C(NCCn1cc(SCc2ccc(Br)cc2)c2ccccc21)c1cccs1 | -1% | -23% | 1% | · | 8% | 0% | ·
CCCCC1=CC2=CC(=O)C(C)(OC(=O)CC)C(=O)C2=CO1 (stereo not drawn) | · | 50µM* | ? | -30% | 50µM* | ? | ?
O=C(CSc1ccc2nc(-c3ccccc3)cn2n1)Nc1ccccc1 | 23% | 2% | 6% | · | -13% | -13%[60.1 µM] | ·
COc1cc(OC)c(C(=O)C=Cc2ccc(OC)c(OC)c2)c(OC)c1 | · | -9% | 0% | -10% | -21% | -18% | ·
S=c1[nH]nc(-c2n[nH]c3c2CCC3)n1/N=C/C=C/c1ccco1 | 40µM* | 25µM* | -26% | ? | ? | 79µM* | 30*
COCCNc1nc2c(c(=O)n(C)c(=O)n2C)n1Cc1c(F)cccc1Cl | 10% | -16% | 1% | · | 27% | 0% | ·
COc1ccccc1C1N=C(Nc2nc3ccccc3o2)NC2=C1C(=O)CC(C)(C)C2 (stereo not drawn) | · | · | -13% | · | 29% | -18% | · | HEK293 tox=-28%
O=C(NN1C(=O)/C(=C/c2ccc(O)c(O)c2)SC1=S)c1ccccc1 | 18µM* | 1.1µM* | -34% | ? | 22µM* | 40µM* | ?
Cc1noc(C)c1-c1nccc(N(C)Cc2ccco2)n1 | · | · | · | · | · | -4%[60.1 µM] | ·
NS(=O)(=O)c1ccc(NC(=O)CSc2nnc(NC3CC3)s2)cc1 | · | 20µM* | -2% | ? | 40µM* | ? | 67*
Cc1ccc(C(=O)OCC(=O)c2ccc(CC(=O)N3CCOCC3)s2)cc1C | · | 13µM* | -5% | 3%[11.6 µM] | 22µM* | 79µM* | ?
CC(=O)Nc1scc(C)c1-c1nc2ccccc2s1 | ? | -23% | ? | -8% | 53% | -1% | ·
COc1ccc(C(=O)CSc2nc(C)cc(=O)[nH]2)cc1 | 5% | 12% | -2% | -1% | 10% | 2% | ·
SMILES | POLB inh | Pol eta inh-1 | FEN1 inh | WRN inhibitor | Pol iota inh | Pol kappa inh-1 | Pol eta inh-2 | others
COC(=O)Cn1c(CCS(=O)(=O)c2ccc(C)c(C)c2)nc2ccccc21 | 1% | -1% | 2% | -6% | 24% | -12% | ·
COc1ccccc1C(=O)O/N=C(\N)c1ccccn1 | 3% | -14% | 2% | 5% | 36% | -13% | ·
O=C(COC(=O)c1cncc(Br)c1)Nc1nnc(-c2ccccc2)o1 | · | 40µM* | -12% | -11%[11.6 µM] | ? | ? | 60*
C=CCOc1cccc(C2C(C(=O)c3ccco3)=C(O)C(=O)N2Cc2ccco2)c1 (stereo not drawn) | 3% | ? | -11% | -16% | ? | -13% | ?
COc1cc(/C=C2\NC(=S)NC2=O)ccc1OCc1cccc(C(=O)O)c1 | ? | 22µM* | -26% | ? | ? | ? | 38* | Pol kappa inh-2=21*
COc1ccc(C2=NN(C(=O)CCCC(=O)O)C(c3cn(-c4ccccc4)nc3-c3ccccc3)C2)cc1 (stereo not drawn) | ? | -20% | -8% | 0.3µM* | 20µM* | ? | ? | Pol kappa inh-2=0.38*
Cc1ccccc1-c1cc2nc(-c3ccc([N+](=O)[O-])cc3)cc(=O)n2[nH]1 | -20% | -5% | -20% | 3% | 13% | -7% | ·
COc1ccccc1N1CCN(CC2CN3C(=O)N(C)c4ccccc4C3=N2)CC1 (stereo not drawn) | · | · | · | · | · | 0%[19.4 µM] | ·
Cc1ccc(-c2nnc(SC(C)C(=O)NCc3ccco3)n2C)cc1 (stereo not drawn) | · | · | -9% | · | -7% | 0% | ·
